Assay results published in the supplement of paper PMC11732987, “Enantioselective OTUD7B fragment discovery through chemoproteomics screening and high-throughput optimisation” (Communications Chemistry, 2025).

Assays:
Test in all cases: log2 ratio of Biotin-Ahx-Ub-VS probe labelling (fragment/DMSO); higher = less target engagement (more negative = stronger competition), active = hit call of the paper (q ≤ 0.05, log2 ratio ≤ -1)
Conditions in all cases: compound concentration: 200 uM; treatment time: 3 h
USP42 = target: T1, USP42 (UniProt Q9H9J4)
T1 sequence (whole entry): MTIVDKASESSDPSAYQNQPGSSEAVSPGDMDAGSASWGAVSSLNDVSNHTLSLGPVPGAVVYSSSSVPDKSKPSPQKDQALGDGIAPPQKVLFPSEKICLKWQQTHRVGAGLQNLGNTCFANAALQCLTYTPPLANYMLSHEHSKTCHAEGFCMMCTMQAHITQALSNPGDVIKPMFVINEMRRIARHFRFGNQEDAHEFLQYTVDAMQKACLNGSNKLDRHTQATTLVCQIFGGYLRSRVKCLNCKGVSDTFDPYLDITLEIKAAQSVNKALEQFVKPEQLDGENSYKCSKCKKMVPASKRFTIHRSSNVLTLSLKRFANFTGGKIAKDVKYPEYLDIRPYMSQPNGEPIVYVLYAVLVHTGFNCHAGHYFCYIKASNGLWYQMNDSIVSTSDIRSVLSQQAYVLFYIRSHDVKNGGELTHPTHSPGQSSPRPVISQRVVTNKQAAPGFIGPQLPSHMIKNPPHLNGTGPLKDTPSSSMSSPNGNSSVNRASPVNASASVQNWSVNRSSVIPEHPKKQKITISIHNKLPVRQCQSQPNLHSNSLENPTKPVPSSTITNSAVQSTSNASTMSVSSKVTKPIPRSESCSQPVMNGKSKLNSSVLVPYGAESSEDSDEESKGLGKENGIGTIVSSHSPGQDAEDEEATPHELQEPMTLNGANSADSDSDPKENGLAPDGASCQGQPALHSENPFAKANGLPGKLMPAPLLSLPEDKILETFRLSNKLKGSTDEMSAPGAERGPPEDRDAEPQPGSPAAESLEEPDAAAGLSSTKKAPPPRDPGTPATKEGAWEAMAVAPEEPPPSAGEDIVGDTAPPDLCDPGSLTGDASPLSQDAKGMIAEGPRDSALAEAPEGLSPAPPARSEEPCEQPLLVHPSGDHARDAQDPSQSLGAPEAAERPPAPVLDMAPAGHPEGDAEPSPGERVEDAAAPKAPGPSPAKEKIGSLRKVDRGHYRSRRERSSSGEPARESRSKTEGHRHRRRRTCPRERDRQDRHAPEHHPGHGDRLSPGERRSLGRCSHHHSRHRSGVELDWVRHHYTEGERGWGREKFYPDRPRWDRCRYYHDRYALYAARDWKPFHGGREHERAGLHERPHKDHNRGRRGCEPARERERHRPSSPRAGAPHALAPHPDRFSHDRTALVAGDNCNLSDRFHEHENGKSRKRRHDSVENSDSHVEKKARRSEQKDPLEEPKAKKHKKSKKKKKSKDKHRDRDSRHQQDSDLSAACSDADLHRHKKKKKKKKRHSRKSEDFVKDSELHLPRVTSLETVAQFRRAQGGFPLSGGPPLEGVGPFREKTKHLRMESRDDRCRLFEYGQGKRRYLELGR
Summary of the method: (§1)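 Fragment (200 µM) or vehicle was incubated for 3 h with triplicate HEK293T lysate samples of 495 µg, which were then treated with Biotin-Ahx-Ub-VS at 0.5 µM final for 1 h. Labelled DUBs were enriched on NeutrAvidin, digested with LysC and trypsin, and analysed by diaPASEF LC-MS/MS. Values are average log2 fragment/vehicle ratios from an unpaired t-test on global-median-normalised Spectronaut label-free quantities, using proteins with ≥2 unique peptides.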

USP46 = USP46 (UniProt P62068)
Sequence of USP46 (P62068 whole entry): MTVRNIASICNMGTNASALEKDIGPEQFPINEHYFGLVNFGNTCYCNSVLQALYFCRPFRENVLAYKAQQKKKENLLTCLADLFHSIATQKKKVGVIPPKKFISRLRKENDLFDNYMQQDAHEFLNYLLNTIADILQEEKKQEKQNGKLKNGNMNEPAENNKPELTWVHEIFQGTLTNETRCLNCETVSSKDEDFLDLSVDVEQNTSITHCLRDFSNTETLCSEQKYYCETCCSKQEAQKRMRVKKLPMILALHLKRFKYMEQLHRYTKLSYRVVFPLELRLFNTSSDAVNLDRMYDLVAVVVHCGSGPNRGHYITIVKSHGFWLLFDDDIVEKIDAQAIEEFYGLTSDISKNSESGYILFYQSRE
Summary of the method: as §1

USP47 = target: T2, USP47 (UniProt Q96K76)
T2 sequence (whole entry): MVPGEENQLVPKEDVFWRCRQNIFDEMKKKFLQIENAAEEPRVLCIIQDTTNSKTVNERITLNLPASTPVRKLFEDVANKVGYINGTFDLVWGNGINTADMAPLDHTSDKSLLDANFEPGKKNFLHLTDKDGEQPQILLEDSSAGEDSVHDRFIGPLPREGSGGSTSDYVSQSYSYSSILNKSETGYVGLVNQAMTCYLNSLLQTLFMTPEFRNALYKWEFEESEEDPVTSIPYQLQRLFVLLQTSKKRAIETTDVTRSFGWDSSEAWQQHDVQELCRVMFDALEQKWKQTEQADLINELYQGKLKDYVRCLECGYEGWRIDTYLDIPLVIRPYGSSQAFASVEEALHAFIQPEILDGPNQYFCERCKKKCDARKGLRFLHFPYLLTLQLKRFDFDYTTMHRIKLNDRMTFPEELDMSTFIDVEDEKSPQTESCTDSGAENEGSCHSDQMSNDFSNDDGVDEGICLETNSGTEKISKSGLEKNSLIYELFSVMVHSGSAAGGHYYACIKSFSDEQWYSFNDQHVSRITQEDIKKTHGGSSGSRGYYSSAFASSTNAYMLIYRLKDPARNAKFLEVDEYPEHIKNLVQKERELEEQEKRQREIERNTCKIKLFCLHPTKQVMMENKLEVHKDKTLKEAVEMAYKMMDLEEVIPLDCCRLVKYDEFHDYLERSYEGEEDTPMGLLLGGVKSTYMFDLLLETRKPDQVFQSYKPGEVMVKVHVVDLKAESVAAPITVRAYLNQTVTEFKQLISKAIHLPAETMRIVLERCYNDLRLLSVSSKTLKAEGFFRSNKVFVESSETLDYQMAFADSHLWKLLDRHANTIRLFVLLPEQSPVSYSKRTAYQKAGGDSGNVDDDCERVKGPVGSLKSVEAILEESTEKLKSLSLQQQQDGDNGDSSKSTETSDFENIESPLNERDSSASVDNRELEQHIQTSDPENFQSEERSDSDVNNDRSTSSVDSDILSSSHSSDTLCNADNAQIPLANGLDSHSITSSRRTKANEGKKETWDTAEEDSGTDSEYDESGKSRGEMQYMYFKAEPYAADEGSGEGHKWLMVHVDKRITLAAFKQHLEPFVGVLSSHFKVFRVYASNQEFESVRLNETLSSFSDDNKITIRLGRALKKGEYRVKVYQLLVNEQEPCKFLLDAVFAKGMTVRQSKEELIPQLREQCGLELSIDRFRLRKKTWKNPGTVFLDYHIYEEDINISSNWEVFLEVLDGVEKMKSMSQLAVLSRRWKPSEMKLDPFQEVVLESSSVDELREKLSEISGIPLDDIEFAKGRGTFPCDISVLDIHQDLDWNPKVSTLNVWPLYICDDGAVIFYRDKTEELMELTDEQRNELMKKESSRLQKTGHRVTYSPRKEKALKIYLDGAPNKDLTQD
Summary of the method: as §1

USP48 = target: T3, USP48 (UniProt Q86UV5)
T3 sequence (whole entry): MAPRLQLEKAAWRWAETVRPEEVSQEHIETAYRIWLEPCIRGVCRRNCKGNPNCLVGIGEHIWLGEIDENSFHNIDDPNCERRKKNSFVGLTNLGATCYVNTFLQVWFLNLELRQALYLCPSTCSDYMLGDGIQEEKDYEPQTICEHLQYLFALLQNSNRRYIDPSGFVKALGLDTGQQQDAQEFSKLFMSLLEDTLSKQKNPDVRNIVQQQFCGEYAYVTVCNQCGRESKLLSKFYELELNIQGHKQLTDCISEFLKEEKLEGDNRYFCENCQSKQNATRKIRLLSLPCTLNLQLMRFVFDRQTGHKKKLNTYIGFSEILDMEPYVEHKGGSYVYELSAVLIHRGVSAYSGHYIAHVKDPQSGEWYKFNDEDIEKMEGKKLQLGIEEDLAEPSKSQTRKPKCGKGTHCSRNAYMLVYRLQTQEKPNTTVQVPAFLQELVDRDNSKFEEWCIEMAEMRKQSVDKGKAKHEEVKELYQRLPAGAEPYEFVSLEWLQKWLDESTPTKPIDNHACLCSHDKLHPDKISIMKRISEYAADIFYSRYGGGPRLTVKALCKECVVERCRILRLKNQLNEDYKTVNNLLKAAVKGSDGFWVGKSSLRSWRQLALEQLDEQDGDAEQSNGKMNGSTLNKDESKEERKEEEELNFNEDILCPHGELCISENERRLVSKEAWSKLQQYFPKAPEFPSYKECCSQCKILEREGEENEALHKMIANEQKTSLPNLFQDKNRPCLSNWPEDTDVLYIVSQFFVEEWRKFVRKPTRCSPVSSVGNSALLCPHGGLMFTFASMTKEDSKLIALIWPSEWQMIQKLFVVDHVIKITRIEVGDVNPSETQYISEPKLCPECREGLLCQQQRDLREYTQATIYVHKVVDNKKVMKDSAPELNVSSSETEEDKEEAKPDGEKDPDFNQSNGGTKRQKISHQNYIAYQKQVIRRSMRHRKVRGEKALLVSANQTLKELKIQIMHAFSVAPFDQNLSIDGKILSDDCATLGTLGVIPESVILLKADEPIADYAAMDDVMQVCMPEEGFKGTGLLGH
Summary of the method: as §1

USP5 = target: T4, USP5 (UniProt P45974)
T4 sequence (whole entry): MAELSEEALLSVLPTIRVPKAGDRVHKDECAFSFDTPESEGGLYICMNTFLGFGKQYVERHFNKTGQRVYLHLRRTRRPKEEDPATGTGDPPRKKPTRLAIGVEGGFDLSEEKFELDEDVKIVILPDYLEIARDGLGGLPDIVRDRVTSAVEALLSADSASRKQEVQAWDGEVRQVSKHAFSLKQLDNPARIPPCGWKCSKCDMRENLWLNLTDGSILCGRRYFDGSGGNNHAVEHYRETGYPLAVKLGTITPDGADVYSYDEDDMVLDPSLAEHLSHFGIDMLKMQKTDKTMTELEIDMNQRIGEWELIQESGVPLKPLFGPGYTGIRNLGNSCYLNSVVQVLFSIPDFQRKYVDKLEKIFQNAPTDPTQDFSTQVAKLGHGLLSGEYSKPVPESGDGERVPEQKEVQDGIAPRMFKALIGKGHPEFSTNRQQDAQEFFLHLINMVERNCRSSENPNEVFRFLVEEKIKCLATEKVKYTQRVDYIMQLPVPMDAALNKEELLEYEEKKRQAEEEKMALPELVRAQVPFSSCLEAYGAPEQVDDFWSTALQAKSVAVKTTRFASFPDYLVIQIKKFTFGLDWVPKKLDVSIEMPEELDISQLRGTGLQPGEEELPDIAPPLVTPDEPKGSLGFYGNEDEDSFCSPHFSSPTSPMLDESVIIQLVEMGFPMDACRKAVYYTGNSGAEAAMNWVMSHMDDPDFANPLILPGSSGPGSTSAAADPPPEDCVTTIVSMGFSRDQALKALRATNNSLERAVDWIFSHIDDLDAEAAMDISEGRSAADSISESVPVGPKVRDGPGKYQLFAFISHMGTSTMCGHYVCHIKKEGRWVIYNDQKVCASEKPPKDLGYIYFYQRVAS
Summary of the method: as §1

USP54 = USP54 (UniProt Q70EL1)
Sequence of USP54 (Q70EL1 whole entry): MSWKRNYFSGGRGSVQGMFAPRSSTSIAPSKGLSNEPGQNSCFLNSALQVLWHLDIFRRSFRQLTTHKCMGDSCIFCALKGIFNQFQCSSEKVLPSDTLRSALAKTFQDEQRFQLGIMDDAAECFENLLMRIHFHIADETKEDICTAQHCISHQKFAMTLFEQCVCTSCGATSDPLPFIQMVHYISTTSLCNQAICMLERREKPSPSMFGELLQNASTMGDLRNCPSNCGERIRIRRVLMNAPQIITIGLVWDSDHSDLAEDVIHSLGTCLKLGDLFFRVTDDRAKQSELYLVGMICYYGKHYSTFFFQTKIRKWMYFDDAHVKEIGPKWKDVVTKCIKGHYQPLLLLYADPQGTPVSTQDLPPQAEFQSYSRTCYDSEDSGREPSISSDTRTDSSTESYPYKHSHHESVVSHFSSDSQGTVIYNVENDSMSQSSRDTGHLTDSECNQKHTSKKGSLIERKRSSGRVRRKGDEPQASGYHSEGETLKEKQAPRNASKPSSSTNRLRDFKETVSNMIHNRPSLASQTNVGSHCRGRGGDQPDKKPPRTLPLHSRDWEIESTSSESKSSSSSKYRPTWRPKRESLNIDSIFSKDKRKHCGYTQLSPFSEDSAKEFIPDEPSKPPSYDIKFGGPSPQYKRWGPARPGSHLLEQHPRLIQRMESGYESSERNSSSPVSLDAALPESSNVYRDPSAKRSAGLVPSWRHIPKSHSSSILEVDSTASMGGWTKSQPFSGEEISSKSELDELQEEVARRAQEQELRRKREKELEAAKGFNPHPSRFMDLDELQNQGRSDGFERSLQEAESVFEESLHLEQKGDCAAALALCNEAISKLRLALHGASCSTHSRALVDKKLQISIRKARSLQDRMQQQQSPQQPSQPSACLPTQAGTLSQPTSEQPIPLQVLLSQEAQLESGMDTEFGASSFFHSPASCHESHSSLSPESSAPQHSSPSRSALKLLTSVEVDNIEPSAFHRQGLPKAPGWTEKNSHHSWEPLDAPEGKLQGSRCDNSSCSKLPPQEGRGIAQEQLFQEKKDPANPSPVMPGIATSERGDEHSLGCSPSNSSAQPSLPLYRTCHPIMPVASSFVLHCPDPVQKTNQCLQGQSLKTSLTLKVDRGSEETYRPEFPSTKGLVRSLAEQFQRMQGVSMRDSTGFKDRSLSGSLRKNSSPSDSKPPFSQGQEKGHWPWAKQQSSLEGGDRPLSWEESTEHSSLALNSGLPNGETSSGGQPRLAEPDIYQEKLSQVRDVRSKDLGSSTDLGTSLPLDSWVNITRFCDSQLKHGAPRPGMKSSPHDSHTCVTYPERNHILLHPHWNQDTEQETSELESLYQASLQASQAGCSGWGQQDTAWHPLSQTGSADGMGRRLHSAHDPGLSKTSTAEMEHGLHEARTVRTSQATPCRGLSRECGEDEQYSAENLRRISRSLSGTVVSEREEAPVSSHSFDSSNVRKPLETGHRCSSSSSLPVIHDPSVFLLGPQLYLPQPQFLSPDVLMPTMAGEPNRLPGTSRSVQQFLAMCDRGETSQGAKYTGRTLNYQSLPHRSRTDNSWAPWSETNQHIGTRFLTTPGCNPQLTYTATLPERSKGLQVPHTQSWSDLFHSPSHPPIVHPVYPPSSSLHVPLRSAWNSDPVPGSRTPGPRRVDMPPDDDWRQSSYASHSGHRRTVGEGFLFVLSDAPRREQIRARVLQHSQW
Summary of the method: as §1

USP7 = USP7 (UniProt Q93009)
Sequence of USP7 (Q93009 whole entry, looked up): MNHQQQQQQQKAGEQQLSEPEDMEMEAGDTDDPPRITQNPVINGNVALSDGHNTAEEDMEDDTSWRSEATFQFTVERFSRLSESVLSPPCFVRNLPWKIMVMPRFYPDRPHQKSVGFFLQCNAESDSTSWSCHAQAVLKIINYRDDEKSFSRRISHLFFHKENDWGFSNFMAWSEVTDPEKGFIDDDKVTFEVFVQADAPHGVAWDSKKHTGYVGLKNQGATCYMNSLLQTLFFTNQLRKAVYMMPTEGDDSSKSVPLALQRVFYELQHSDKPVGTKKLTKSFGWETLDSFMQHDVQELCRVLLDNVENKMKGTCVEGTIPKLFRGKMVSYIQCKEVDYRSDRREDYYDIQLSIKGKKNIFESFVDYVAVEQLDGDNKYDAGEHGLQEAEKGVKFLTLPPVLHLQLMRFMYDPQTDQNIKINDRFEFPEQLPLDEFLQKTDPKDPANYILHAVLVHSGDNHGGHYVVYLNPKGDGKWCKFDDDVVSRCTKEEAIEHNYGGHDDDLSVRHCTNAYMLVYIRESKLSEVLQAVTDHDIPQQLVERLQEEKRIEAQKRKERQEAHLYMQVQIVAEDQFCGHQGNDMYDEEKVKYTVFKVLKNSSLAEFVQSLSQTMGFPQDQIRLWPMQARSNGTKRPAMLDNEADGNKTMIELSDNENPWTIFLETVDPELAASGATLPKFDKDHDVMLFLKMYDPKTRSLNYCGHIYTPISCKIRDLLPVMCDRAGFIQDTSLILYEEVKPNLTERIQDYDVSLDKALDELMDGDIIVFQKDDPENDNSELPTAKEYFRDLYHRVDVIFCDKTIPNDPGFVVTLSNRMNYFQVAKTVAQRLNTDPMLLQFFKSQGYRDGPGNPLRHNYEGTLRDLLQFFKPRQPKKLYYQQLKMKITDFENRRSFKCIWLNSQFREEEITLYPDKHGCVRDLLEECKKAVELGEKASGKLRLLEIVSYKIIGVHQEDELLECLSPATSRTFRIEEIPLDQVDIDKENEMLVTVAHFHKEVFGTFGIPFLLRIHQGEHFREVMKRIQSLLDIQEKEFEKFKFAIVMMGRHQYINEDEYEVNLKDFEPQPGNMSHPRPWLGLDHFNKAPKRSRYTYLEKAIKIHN
Summary of the method: as §1

USP8 = target: T5, USP8 (UniProt P40818)
T5 sequence (whole entry): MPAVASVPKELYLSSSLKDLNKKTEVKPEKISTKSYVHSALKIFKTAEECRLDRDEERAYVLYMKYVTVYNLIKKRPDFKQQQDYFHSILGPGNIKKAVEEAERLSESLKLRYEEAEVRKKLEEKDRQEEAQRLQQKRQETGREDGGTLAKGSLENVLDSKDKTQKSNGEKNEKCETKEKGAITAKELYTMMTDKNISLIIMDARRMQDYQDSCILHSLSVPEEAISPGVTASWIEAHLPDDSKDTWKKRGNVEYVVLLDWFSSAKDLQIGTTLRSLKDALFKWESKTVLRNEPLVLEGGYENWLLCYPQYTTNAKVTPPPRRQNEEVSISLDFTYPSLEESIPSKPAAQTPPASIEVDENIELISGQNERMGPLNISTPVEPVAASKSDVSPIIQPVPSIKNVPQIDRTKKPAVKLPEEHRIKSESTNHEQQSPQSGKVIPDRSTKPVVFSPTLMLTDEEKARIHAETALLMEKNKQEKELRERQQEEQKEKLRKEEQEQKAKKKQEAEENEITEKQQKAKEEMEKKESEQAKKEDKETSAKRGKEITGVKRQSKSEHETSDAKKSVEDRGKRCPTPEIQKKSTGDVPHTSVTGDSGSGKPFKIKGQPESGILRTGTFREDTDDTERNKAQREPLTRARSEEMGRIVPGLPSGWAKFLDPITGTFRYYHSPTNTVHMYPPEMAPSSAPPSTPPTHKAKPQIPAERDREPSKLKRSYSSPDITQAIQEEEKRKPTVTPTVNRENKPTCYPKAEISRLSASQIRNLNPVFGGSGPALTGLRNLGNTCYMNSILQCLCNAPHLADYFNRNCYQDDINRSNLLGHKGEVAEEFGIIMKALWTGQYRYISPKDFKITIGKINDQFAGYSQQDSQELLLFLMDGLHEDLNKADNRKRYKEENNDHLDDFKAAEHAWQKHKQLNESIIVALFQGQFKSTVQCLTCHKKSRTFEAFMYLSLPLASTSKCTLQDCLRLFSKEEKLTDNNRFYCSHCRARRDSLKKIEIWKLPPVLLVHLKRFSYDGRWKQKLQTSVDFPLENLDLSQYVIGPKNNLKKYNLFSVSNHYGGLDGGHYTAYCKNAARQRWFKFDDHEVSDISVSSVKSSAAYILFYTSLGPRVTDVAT
Summary of the method: as §1

Measured: log2 ratio of Biotin-Ahx-Ub-VS probe labelling

CC(C)n1nccc1NC(=O)CCl
inactive: USP42 -0.0446 | USP46 0.0362 | USP47 -0.313 | USP48 -0.375 | USP5 0.00439 | USP54 0.614 | USP7 -0.278 | USP8 -0.493
